Laboratory results: PubChem BioAssay AID540327 (National Center for Advancing Translational Sciences (NCATS), 2011)
Several values for one entry are separate records, joined by “and”; a condition that tells them apart may be missing. Equal entries are not always repeated. The list shows a part of the results. Inconclusive results are not listed. Activity calls are given as the source filed them. The call rests on the fitted dose curve; in most records, active means well fitted inhibition curve with a large enough effect; inconclusive means small, poorly fitted or top-dose-only effect; inactive means flat fitted curve, though single readings scatter.

Biological target: Ubiquitin carboxyl-terminal hydrolase 1 (Homo sapiens) (UniProt O94782)
Assay: Inhibitors of USP1/UAF1: Hit Validation in Primary Assay
Settings: Ub-Rhodamine cleavage, fluorescence kinetic read
Source text: Deubiquitinating enzymes (DUBs) are a class of enzymes that can cleave isopeptide bond formed between the C-terminal carboxylate of ubiquitin and a lysine side-chain amino group on the target protein. Among them, ubiquitin specific proteases (USPs) constitute the largest DUB family. Human USPs are emerging as promising targets for pharmacological intervention because of their connection to a number of human diseases, including prostate, colon and breast cancer (1, 2), pediatric acute lymphoblastic leukemia (3), and familial cylindromatosis (4). The advantage of inhibiting USPs lies in the potential specificity of therapeutic intervention that can lead to better efficacy and reduce nonspecific side effects. […] This miniaturized assay has a fluorescent read-out and is used to screen the NIH Molecular Libraries Small Molecule Repository (MLSMR) in order to identify a small molecule that inhibits USP1. […]
3 microliters of reagents (buffer in columns 3 and 4 as negative control and 1nM USP1/UAF1 complex in columns 1, 2, and 5-48) are dispensed into Greiner black solid bottom 1536-well assay plates. […] The plates are immediately centrifuged at 1000 rpm for 15 seconds, and subsequently transferred to a ViewLux high-throughput CCD imager (PerkinElmer) wherein kinetic measurements of fluorescence are acquired using 480 nm excitation/540 nm emission filter set (6 reads every 60 seconds, see Table 1). […]

Ubiquitin carboxyl-terminal hydrolase 1 (Homo sapiens), sequence (O94782 whole entry, looked up): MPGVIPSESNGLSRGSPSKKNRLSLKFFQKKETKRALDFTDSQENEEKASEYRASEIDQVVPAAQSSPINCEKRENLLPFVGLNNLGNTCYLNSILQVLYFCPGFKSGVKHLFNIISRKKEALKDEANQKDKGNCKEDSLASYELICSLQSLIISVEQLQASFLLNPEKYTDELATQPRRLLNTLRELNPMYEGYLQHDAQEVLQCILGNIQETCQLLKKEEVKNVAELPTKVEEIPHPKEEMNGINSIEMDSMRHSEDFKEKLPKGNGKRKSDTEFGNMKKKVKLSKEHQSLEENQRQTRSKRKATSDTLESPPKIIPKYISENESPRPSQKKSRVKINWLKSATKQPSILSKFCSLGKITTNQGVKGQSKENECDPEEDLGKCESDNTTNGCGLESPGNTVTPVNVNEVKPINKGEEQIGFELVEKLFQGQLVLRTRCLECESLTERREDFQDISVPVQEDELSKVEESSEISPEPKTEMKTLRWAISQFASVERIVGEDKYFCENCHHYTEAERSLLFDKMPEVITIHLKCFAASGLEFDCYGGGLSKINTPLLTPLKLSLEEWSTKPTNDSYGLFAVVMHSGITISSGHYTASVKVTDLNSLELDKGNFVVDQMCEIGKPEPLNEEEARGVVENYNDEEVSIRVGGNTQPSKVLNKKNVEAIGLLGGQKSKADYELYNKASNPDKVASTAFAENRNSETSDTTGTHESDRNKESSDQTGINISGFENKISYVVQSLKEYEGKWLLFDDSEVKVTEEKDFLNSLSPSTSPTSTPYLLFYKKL

In the case of `CC(C)c1ccc2c(c1)c(SC(C)(C)C)c(CC(C)(C)C(=O)O)n2Cc1ccc(Cl)cc1`, the Potency is reported as 66.3 µM (active) and 41.8 µM (active).
